Results reported in PubChem BioAssay AID588475 (Sanford-Burnham Center for Chemical Genomics, 2011).
In all, about 350,000 compounds went through this assay and about 2,100 (0.6%) were called active. The sample holds actives, similar compounds and a random draw of the others, so the mix is not that of the screen. Unmarked numbers belong to inactive results.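 Rule for the calls: active = inhibition of the ligand-induced calcium signal above about 50% at the single tested concentration (limit read from the data); inactive = the rest.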

Experiment: antagonists of CRF-BP/CRF-R2 complex, primary screen, cell-based, HEK293, calcium dye fluorescence, uHTS (AID 588475)
Conditions: CRF-induced calcium fluorescence, at 11.8 µM, stronger effect = higher value

Row | SMILES | inhibition
1 | CN(C)CCN(C(=O)C1=COCCO1)c1nc2ccc(Cl)cc2s1 | -9.68%
2 | O=C(COC(=O)c1ccc(O)cc1O)NC(=O)c1ccccc1 | -7.02%
3 | COc1ccc(CCN2C(=O)C(C)=C(C)C2=O)cc1OC | -6.13%
4 | CCCc1cc(=O)n2[nH]c(C)c(-c3ccc(Cl)cc3)c2n1 | 13.7%
5 | O=C(O)C(NS(=O)(=O)c1cccc2nsnc12)c1ccccc1 (centres undefined) | 8.07%
6 | CCNC(=O)COC(=O)CCNC(=O)c1cccc(C)c1 | 3.93%
7 | CCOC(=O)N1CCN(S(=O)(=O)c2cc3c(cc2C)NC(=O)CO3)CC1 | -1.54%
8 | Cc1cc([N+](=O)[O-])c(NC2CCCCC2)c([N+](=O)[O-])c1 | -26.8%
9 | CCOC(=O)N1CCC(NC(=O)C(NS(=O)(=O)c2ccc3c(c2)CCN3C(=O)CC)C(C)C)CC1 (centres undefined) | -2.51%
10 | O=C(O)CC(SCC(=O)Nc1ccc(Br)cc1)C(=O)O (centres undefined) | 57.3% (active)
11 | N#Cc1ccc(-c2ccc(Cl)cc2)nc1Oc1ccc(F)cc1 | -14%
12 | COCCn1c(C)cc(C(=O)CSc2nc3ccccc3c(=O)n2C(C)COC)c1C (centres undefined) | 25.5%
13 | CC1(C)CC(=O)C(N=Nc2c(F)cccc2F)=C(O)C1 | 14.8%
14 | O=C(COC(=O)c1ccc(N2CCCC2=O)cc1)c1ccc(OC(F)F)cc1 | 4.33%
15 | COc1ccc(CCn2c(NN=C3CCCC3)nc3c2c(=O)[nH]c(=O)n3C)cc1 | -0.67%
16 | CC(C)Oc1ccc(Cc2n[nH]c(=S)n2Cc2ccccc2)cc1Cl | 2.65%
17 | Cc1cc(C(=O)OCC(=O)Nc2nccs2)c2ccccc2n1 | 8.78%
18 | O=C(NCCCN1CCOCC1)c1ccccc1NS(=O)(=O)c1ccc(Br)cc1 | 1.32%
19 | Cc1ccc(NS(=O)(=O)c2cccs2)cc1S(=O)(=O)N1CCCCCC1 | 122% (active)
20 | CCOC(=O)/C(C#N)=C\c1c(C)cc(C)c(COC(C)=O)c1C | 3.93%

Row | SMILES | inhibition
21 | COc1ccc(Cl)cc1C(=O)OCC(=O)NCc1cccs1 | -4.93%
22 | COc1ccc(NC(=O)C2=C(C)NC(=O)NC2c2ccccc2[N+](=O)[O-])cc1 (centres undefined) | -10%
23 | O=C(NNC(=O)c1ccccc1O)c1ccccc1O | 24.2%
24 | COC(=O)C1=CN(Cc2ccc(OC)cc2)C=C(C(=O)OC)C1c1ccc(O)c(OC)c1 | -26.4%
25 | COCCCNC(=O)C1CCC(CNS(=O)(=O)c2ccc(OC)cc2)CC1 (centres undefined) | 5.65%
26 | CN(C)c1ccc(/C=C2\NC(=S)N(Cc3ccccc3)C2=O)cc1 | -149%
27 | Cc1nn(C(=O)c2ccoc2C)c(N)c1-c1ccccc1 | 4.6%
28 | CCOC(=O)c1nnn(-c2nonc2-n2cccc2)c1CN1CCC(C(=O)OCC)CC1 | 17.9%
29 | CC(C)[C@H](NC(=O)N1CCn2c1nc1ccccc12)C(=O)NCc1ccc2c(c1)OCO2 | -3.94%
30 | COc1ccc([N+](=O)[O-])cc1N(CC(O)Cn1nnc2ccccc21)S(=O)(=O)c1ccc(C)cc1 (centres undefined) | 67.3% (active)
31 | COC(=O)Cn1cnc2scc(-c3ccc(C)c(C)c3)c2c1=O | 0.19%
32 | COC(=O)c1ccc(COc2ccc(C#N)cc2)o1 | 10.2%
33 | COc1ccc(-n2nnnc2SCC(=O)c2ccc(OC)c(OC)c2)cc1 | 51.1% (active)
34 | Cc1nc2c(-c3ccccc3)c(C)[nH]n2c(=O)c1Cl | 42.5%
35 | COc1cccc(CNC(=O)CCC2CCCN(C(=O)c3ccc(F)c(Cl)c3)C2)c1 (centres undefined) | 6.37%
36 | CCc1cc(=O)oc2c(C)c(OCC(=O)N3CC[C@@]4(O)CCCC[C@H]4C3)ccc12 | -9.77%
37 | Cc1ccc(NC(=O)Cn2sc3ccccc3c2=O)cc1 | 3.99%
38 | COc1cccc(NC(=S)C(C#N)=C2N(C)c3ccccc3N2C)c1 | 79.1% (active)
39 | O=C(CSCC(=O)Nc1cccc([N+](=O)[O-])c1)Nc1ccccc1 | 54% (active)
40 | Cc1ccc(S(=O)(=O)N(CC(O)CN2CCCCC2)c2cccc([N+](=O)[O-])c2)cc1 (centres undefined) | -12.3%

Row | SMILES | inhibition
41 | C/C(=N/NC(=O)CSc1ccccn1)c1ccc([N+](=O)[O-])cc1 | 1.41%
42 | COc1ccc(C(CC(=O)Nc2ccc(C)cc2)NC(=O)C(F)(F)F)cc1 (centres undefined) | -3.52%
43 | O=[N+]([O-])c1ccc(NS(=O)(=O)c2ccccc2)c(Cl)c1 | 55.9% (active)
44 | Cc1cc([N+](=O)[O-])ccc1NS(=O)(=O)c1ccccc1 | 17.8%
45 | CC1=C(C(N)=O)C(c2sccc2C)n2nnnc2N1 (centres undefined) | -23.7%
46 | Cc1[nH]n(-c2cccc(Cl)c2)c(=O)c1-c1ccc(Cl)cc1 | 50.6% (active)
47 | CN(C)S(=O)(=O)c1cccc(NC(=S)N/N=C/C(=O)c2ccccc2)c1 | 3.21%
48 | O=C(NNC(=S)NCCCN1CCOCC1)c1ccncc1 | 1.88%
49 | COc1cccc(NC(=O)Nc2ccc(F)cc2)c1 | -2.92%
50 | COc1ccc(S(=O)(=O)N2CCOCC2)cc1NC(=O)COc1ccccc1 | 12.8%
51 | Cc1ccccc1Nc1scc(-c2ccc(Br)cc2)[n+]1-c1ccccc1C | 56.5% (active)
52 | CC1=CC(=C(C#N)c2nc3ccccc3s2)C=C(C)N1c1ccc(F)cc1F | -130%
53 | Cc1nc(C)c2c(c1C(F)(F)F)-c1ccccc1C2(F)F | -1.72%
54 | COc1ccc(SC[C@H](Cc2ccccc2)N2CCN(CCc3ccccc3)CCC2=O)cc1 | -0.63%
55 | Cc1cccc(NC(=O)c2nc(S(=O)(=O)Cc3ccccc3)ncc2Cl)c1 | 45.5%
56 | COC(=O)Nc1ncc(CN2C(=O)c3ccccc3C2=O)s1 | -1.89%
57 | COc1ccc(CCNC2=C(Cl)C(=O)N(Cc3ccccc3)C2=O)cc1OC | 54% (active)
58 | Cc1ccc(SC(CC(=O)c2ccc(C(C)(C)C)cc2)C(=O)O)cc1 (centres undefined) | -15.1%
59 | O=C(O)C1=C(C(=O)O)C2CCC1C2 | 17.1%
